What all share (experiment): qHTS profiling for inhibitors of Plasmodium falciparum proliferation (AID 504749); also: nearly all actives have a fitted effect of over 60% in size
Conditions in all cases: P. falciparum in erythrocytes, SYBR Green DNA, 72 h; series mostly up to 28.7 µM
Background: Quantitative high-throughput screening tests each substance at several concentrations.

For one assay, the system named is ATS189. A digest of the protocol:
(§1)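 Quantitative HTS: compounds pinned into medium, infected erythrocytes added (0.3% parasitemia, 2.5% hematocrit), 72 h culture at 37 C under 5% CO2. Saponin/Triton lysis with SYBR Green I, overnight RT, then fluorescence read.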

The test system of a further assay is ATS95. A digest of the protocol:
as §1

Another assay deals with C2A. A digest of the protocol: as §1
A further assay concerns CP185. In a few lines: as §1
The subject of another assay is CP191. A digest of the protocol: as §1
In another assay the test system is CP192. A digest of the protocol:
as §1

A further assay deals with CP194. In a few lines: as §1
The next assay has as its system CP201. In a few lines:
as §1

The subject of a further assay is CP203. A digest of the protocol:
as §1

For another assay, the system named is CP211. In a few lines: as §1

Structures are written as SMILES. Records with an inconclusive call do not appear. Activity calls are given as the source filed them. Calls follow the shape of the dose curve; as a rule, active = well fitted inhibition curve with a large enough effect; inconclusive = small, poorly fitted or top-dose-only effect; inactive = flat fitted curve, though single readings scatter.
Potency is read from the fitted curve at half-maximal effect.

On to `Nc1ncnc2nc[nH]c12`, for which the Potency result with ATS189, in the assay on ATS95, with C2A, in the assay with CP185, in the assay on CP191 and in the assay with CP192 was “inactive” throughout. Further, the Potency result in the assay on CP194, with CP201, in the assay on CP203 and in the assay on CP211 was “inactive” in each case.
Consider `O=[N+]([O-])c1ccc(O)c2ncccc12`, for which the Potency in the assay with C2A and in the assay with CP191 was 12.6 µM (active) in each case.
In the case of `O=C(Nc1ccc(Cl)cc1)Nc1ccc(Cl)c(Cl)c1`, the Potency with ATS189 was 3.16 µM (active); with ATS95 it was 3.16 µM (active); with C2A it was 3.16 µM (active); in the assay with CP185 it was 2.51 µM (active); in the assay with CP191, 2.82 µM (active); with CP192, 9.53 µM (active). Further, the Potency with CP194 is 6.01 µM (active); in the assay with CP201, 7.57 µM (active); with CP203, 4.26 µM (active); with CP211, 6.01 µM (active).
As for `CC(NCCC(c1ccccc1)c1ccccc1)c1ccccc1` (stereo unspecified), the Potency with ATS95 is 11.2 µM (active); in the assay with C2A, 10 µM (active); in the assay on CP185, 8.91 µM (active); in the assay on CP191, 10 µM (active); with CP194, 15.1 µM (active).
On to `CN1CCCN(C(c2ccccc2)c2ccc(Cl)cc2)CC1` (stereo unspecified), for which the Potency with ATS189 is 10 µM (active); with ATS95, 11.2 µM (active); with C2A, 11.2 µM (active); in the assay on CP191 it was 10 µM (active).
Regarding `CCCCCCCCCCCCCCCC[n+]1ccccc1`, the Potency in the assay with ATS189 was 6.31 µM (active); in the assay on ATS95, 7.94 µM (active); in the assay on C2A, 4.47 µM (active); in the assay with CP185 it was 7.94 µM (active); with CP191, 4.47 µM (active); in the assay with CP192, 7.57 µM (active). In addition, the Potency in the assay with CP194 is 6.75 µM (active); in the assay with CP201 it was 7.57 µM (active); in the assay on CP203, 9.53 µM (active); in the assay with CP211, 6.75 µM (active).
For `Nc1c2ccccc2nc2ccccc12`, the Potency with ATS189 was 7.08 µM (active); with ATS95 it was 11.2 µM (active); in the assay with CP185, 8.91 µM (active); with CP191, 11.2 µM (active); in the assay on CP192 it was 12 µM (active).
Turning to `CN1CCC(Nc2ncc3ncnc(Nc4ccc(F)c(Cl)c4)c3n2)CC1`, in the assay with C2A, the Potency was 11.2 µM (active).
For `CCCCCCCCCCCCCC[N+](C)(C)C`, the Potency with ATS189 is 5.62 µM (active); in the assay on ATS95 it was 7.08 µM (active); in the assay on C2A it was 3.98 µM (active); with CP185, 5.62 µM (active); with CP191 it was 4.47 µM (active); in the assay with CP192, 6.01 µM (active). Besides, the Potency in the assay on CP194 was 6.75 µM (active); with CP201, 12 µM (active); in the assay on CP203, 6.75 µM (active); in the assay with CP211, 6.01 µM (active).
As to `CCCCCCCCCCCCCCCC[N+](C)(C)Cc1ccccc1`, the Potency in the assay with ATS189 was 3.55 µM (active); in the assay on ATS95, 3.55 µM (active); with C2A it was 10 µM (active); with CP185, 0.501 µM (active); in the assay on CP191, 1 µM (active); with CP192, 9.53 µM (active). For the same compound, the results for the Potency with CP194, in the assay on CP201 and in the assay with CP211 were 12 µM (active), 12 µM (active) and 10.7 µM (active), respectively.
For `O=S(=O)(O)c1ccc2nc(-c3ccccc3)[nH]c2c1`, the Potency result in the assay on ATS189, in the assay with ATS95, in the assay with C2A, with CP185, with CP191 and with CP192 was “inactive” throughout. Besides, the Potency entry in the assay on CP194, with CP201, in the assay with CP203 and in the assay with CP211 was “inactive” in each case.

These data come from PubChem BioAssay (NCATS).
